Rows were chosen to be rich in hits. Some 1.9% of all compounds tested hit in one or more screens of this group.
dFosB act-1: enhances mouse delta FosB homodimer DNA binding | P13346 | purified delta FosB, TAMRA-CDK5 oligo fluorescence polarization; percent of positive-control signal above neutral wells | activation, % at 25 µM | 0.99% of 340,000 active | AID 493131;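 active = mean activation above about 17%, with every replicate also reaching it, limit read from the data, passing the limit was not always enough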
HMGR II inh: blocks class II HMG-CoA reductase of Enterococcus faecalis; purified E. faecalis HMGR, NADPH absorbance 340 nm kinetic; inhibition, % at 10 µM; 0.41% of 190,000 active; AID 1066;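 active = inhibition above a set limit, the median over all tested compounds plus 3 SD, cut at about 9.5% in these data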;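 also: enzyme runs in reverse so mevalonate oxidation gives rising NADPH absorbance; 0% = complete reaction with DMSO and 100% = background rate lacking mevalonate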
NCF1 inh: blocks human p47phox regulatory protein of NADPH oxidases. AID 1274. p47phox/p22phox peptide binding, fluorescence polarization, 2 h. 0.53% of 220,000 active. inhibition, % at 24.7 µM;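 active = inhibition above about 30%, limit read from the data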;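 also: 0% = p47phox with labelled peptide and 100% = labelled peptide alone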
Target sequence (P14598 whole entry, looked up): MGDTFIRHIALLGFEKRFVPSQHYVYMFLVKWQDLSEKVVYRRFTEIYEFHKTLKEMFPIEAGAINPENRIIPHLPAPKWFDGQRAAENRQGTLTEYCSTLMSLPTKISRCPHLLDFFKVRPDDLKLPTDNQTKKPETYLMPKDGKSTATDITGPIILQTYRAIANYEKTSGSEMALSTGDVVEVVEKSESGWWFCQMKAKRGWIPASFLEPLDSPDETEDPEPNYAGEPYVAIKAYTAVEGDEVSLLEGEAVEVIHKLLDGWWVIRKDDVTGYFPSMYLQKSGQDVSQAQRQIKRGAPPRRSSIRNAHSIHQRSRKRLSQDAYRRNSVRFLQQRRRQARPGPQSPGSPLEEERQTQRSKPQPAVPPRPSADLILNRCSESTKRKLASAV
14-3-3 Bad inh: disrupts binding of bovine 14-3-3 zeta to phospho-Bad peptide; TR-FRET 14-3-3zeta/Dy647-pBad peptide displacement, 1 h; P63103; inhibition, % at 21.7 µM; AID 781; 0.71% of 220,000 active;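 active = inhibition above about 70%, limit read from the data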;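 also: 0% = full 14-3-3 plus peptide FRET controls and 100% = background without 14-3-3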
Target sequence (P63103 whole entry, looked up): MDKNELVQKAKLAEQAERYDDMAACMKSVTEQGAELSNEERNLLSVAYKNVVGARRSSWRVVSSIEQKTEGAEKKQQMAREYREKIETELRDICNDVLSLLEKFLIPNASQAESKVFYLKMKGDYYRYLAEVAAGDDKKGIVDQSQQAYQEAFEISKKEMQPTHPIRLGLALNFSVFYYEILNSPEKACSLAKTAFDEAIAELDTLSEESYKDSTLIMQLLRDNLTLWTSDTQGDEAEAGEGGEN
dFosB act-2: enhances mouse delta FosB homodimer binding to DNA; 2,400 tested, under 10 active; shares compounds with dFosB act-1; purified delta FosB, TAMRA-CDK5 oligo fluorescence polarization; normalised: neutral wells 0, positive control 100; AID 588690; activation, % at 24.9 µM;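 active = highest replicate activation at or above 34% and every replicate reaching that threshold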;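 also: higher polarization means more probe DNA bound by delta FosB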
An asterisk follows results filed as active; / = no result given; [ ] = remark or other dose.

SMILES	dFosB act-1	HMGR II inh	NCF1 inh	14-3-3 Bad inh	dFosB act-2
Cc1cc(C)c2sc(N(CCN(C)C)C(=O)CCS(=O)(=O)c3ccccc3)nc2c1	21*	/	/	/	3
CC1CCCCC1NC(=O)c1nnc(Cc2ccc(Cl)cc2)o1 (stereo not drawn)	4	5	-7	-9	/
CCOC(=O)C1CCN(S(=O)(=O)c2ccc(-c3ccc(=O)[nH]n3)o2)CC1	-4	/	/	/	/
COCCCC1CCN(Cc2cn[nH]c2-c2cc(OC)c(OC)c(OC)c2)CC1	-12	0	-2	1	/
Cc1c(C)c2ccc(OCC(=O)Nc3nccs3)cc2oc1=O	31*	/	/	/	1
CN(C)S(=O)(=O)c1cc(NC(=O)C2=COCCO2)ccc1Cl	2	/	/	/	/
CN(C)c1nc(N/N=C\c2ccc(Cl)c([N+](=O)[O-])c2)nc(Nc2ccc(F)cc2)n1	118*	/	/	/	-17
CSc1nc(Cl)cc(Nc2ccc(O)cc2)n1	3	-3	-8	-22	/
COc1ccc(C(=O)Nc2cccc(-c3cc4ccccc4oc3=O)c2)cc1[N+](=O)[O-]	52*	-3	32*	75*[fluorescence artefact?]	5
Cc1ccc(C(=O)Nc2ccc(S(=O)(=O)N3CCOCC3)cc2)cc1	0	-4	-2	-2	/
COc1ccc(OC)c(C(=O)c2ccccn2)c1	5	/	/	/	/
O=C(COc1ccc(F)cc1)Nc1cc(Cl)ccc1-n1cncn1	26*	/	/	/	6
COc1ccc(-c2nc(Cc3ccc(Cl)cc3)no2)cc1OC	50*	2	5	11	0
COc1cc(C(=O)Nc2c(C(=O)O)[nH]c3ccccc23)cc(OC)c1OC	1	/	/	/	/
O=C1c2ccccc2C(Nc2ccc3c(c2)OCO3)N1Cc1ccco1 (stereo not drawn)	-9	-8	-3	-1	/
O=C(CCN1C(=O)/C(=C/c2ccccc2)SC1=S)NNC(=O)c1cccnc1	6	3	7	-5	/
O=C(CCSCCC(=O)N1CCCC1)N1CCCC1	-3	1	-5	-18	/
COc1ccc(C(=O)CSc2nc(SC)ns2)cc1OC	-4	3	-10	-9	/
CCN1C(=O)c2cccc3c(NC(=O)c4cccc(N5C(=O)CCC5=O)c4)ccc1c23	-1	8	2	16	/
COc1n[nH]c(C(=O)Nc2nc3ccccc3s2)c1[N+](=O)[O-]	1	0	-16	-6	/
O=C(CSc1nc2c([nH]c3ccccc32)c(=O)n1-c1cccc(Cl)c1)N1CCOCC1	55*	-5	7	26	4
COc1ccc(Br)cc1CNC(=O)CCc1nc(-c2ccc(C)cc2)no1	21*	-9	-18	-4	0
Cn1ncc2c(Nc3ccc(Br)cc3)nc(Nc3ccc(Br)cc3)nc21	53*	/	-50	-3	4
Cc1cc(C)c2cc(CN(CCN3CCCC3)C(=O)Nc3ccc(F)cc3)c(=O)[nH]c2c1	31*	-5	-49	-2	-8
O=C(COC(=O)c1ccc(Br)cc1)NCc1ccc(F)cc1	20*	-2	-6	-2	2
SMILES	dFosB act-1	HMGR II inh	NCF1 inh	14-3-3 Bad inh	dFosB act-2
O=C1C2C3C=CC(C3)C2C(=O)N1CCCO (stereo not drawn)	-5	5	-14	-1	/
Cc1ccc(N(C(=O)c2ccc3c(c2)OCO3)C2C=CS(=O)(=O)C2)cc1C (stereo not drawn)	-2	/	/	/	/
O=C(Cn1cnc2sc3c(c2c1=O)CCCC3)NCC(=O)Nc1c(F)cccc1F	32*	/	/	/	0
COc1ccc(-n2nc(C(=O)NCC(=O)Nc3cc(OC)c(OC)c(OC)c3)c3ccccc3c2=O)cc1OC	24*	/	/	/	-2
Cc1ccc(NS(=O)(=O)c2cccc(C(=O)NC3CCN(Cc4ccccc4)CC3)c2)cc1	-3	/	/	/	/
Cc1ccc(C(=O)Nc2ccc3c(c2)C(=O)NC3=O)cc1	35*	/	/	/	5
Cc1cccc(NC(=O)COC(=O)c2n[nH]c3ccccc23)c1C	25*	/	/	/	7
CC(=O)Nc1cccc(NC(=O)Nc2cccc(Cl)c2C)c1	22*	-1	-18	-1	-1
COc1ccc(C(=O)/C=C/C(=O)N(CC(=O)NC2CCCCC2)Cc2cccs2)c(O)c1	-19	-6	8	2	/
Cc1cc(C)c(NC(=O)CS(=O)CC(=O)Nc2ccc(F)cc2F)c(C)c1 (stereo not drawn)	23*	/	-9	1	1
CCN(CC)CCN(C(=O)CCS(=O)(=O)c1ccccc1)c1nc2c(C)cc(C)cc2s1	56*	/	/	/	-2
COc1ccc2nc(NC(=O)c3cccc(-c4cc5ccccc5oc4=O)c3)sc2c1	44*	-3	39*	69	0
CC(=O)NC1=NN(C(C)=O)C2(CCCC2)S1	1	-8	-7	-6	/
CC(=O)c1cccc(NC(=O)Cn2cnc(S(=O)(=O)N3CCC(C)CC3)c2)c1	50*	/	/	/	0
CCOc1ccc(S(=O)(=O)N(C)c2ccc(OCC(=O)N3c4ccc(C)cc4C4CN(C)CCC43)cc2)cc1 (stereo not drawn)	34*	-2	-2	11	3
Cc1cccc(C)c1NC(=O)Cn1nc(C)n2cccc2c1=O	-7	/	/	/	/
O=C(CN1C(=O)/C(=C/c2ccc(C(F)(F)F)cc2)Sc2ccccc21)NCCCN1CCOCC1	25*	/	/	/	0
COc1ccc([C@@H]2[C@@H]3C(=O)N(C(C)(C)C)C(=O)[C@@H]3[C@]3(C)C(=O)N(c4cccc(F)c4)C(=O)N23)cc1	-4	/	/	/	/
CCCc1ccc(-c2cc(C(=O)NCCc3ccc(S(N)(=O)=O)cc3)c3ccccc3n2)cc1	11	-2	-6	-7	/
COc1ccc(C(=O)NNC(=O)C(Cc2ccc(O)cc2)NC(=O)c2ccccc2NC(=O)c2ccc(OC)cc2)cc1 (stereo not drawn)	60*	5	-21	42	3
Cc1ccc(-n2nnc3c(=O)n(CC(=O)c4ccccc4)cnc32)cc1	0	-7	8	-8	/
CC(=O)Nc1ccc(NC(=O)C2CCCN(c3nnc(-n4cccc4)s3)C2)cc1 (stereo not drawn)	31*	1	-12	1	0
O=C(CSc1nc(-c2cccs2)nc2ccccc12)NC1CCS(=O)(=O)C1 (stereo not drawn)	34*	/	/	/	-3
CCN(CC)CCN(C(=O)c1ccc2c(c1)CCCC2)c1nc2c(C)cccc2s1	29*	/	/	/	-5
O=C(Nc1ccncc1)c1ccc2ncsc2c1	-7	/	/	/	/
CCOC(=O)N1CCN(C(=O)c2ccc3c(SCC(=O)O)c4c(nc3c2)CCCC4)CC1	-7	2	9	6	/
O=c1[nH]c(-c2ccc(F)cc2)nc2c1sc(=S)n2-c1ccccc1	24*	-9	-13	-6	3
